Source: PubChem BioAssay (National Center for Advancing Translational Sciences (NCATS))
ELG1 DNA repair – inhibitors of ELG1-dependent DNA repair in HEK293T cells. HEK293T ELG1-luciferase reporter, luminescence, 16 h; DNA damage induced by 5-fluorouridine. Potency, µM (titrated, usually from 46.1 µM), usual class: inhibitors. actives 2.3% (n = 330,000). AID 504467; also: nearly all actives have a fitted effect of over 55% in size
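5-Fluorouridine DNA damage + compound/DMSO, 2,000 cells/well, 16 h, 37 °C/5% CO2. ONE-Glo, 30 min RT, luminescence. Readout = decrease in reporter signal.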
Rango release inh – inhibitors of RanGTP-induced Rango-importin beta complex dissociation; O95149+P62826; Biochemical FRET Rango-importin beta, RanGTP-induced dissociation; actives 0.071% (n = 340,000); Potency, µM (top dose mostly 46.1 µM); calls by dose curve; also: nearly all actives have a fitted effect of over 45% in size
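Quantitative HTS using a FRET biosensor: 0.1 uM Rango, 0.25 uM importin beta, 0.6 uM Ran, 2 mM GTP, 0.2 uM RCC1 final, PBS with DTT, Tween-20 and BSA. Post-read taken 45 min after Ran addition.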
Tb PFK inh-1 – T. brucei PFK enzyme inhibition. actives 0.17% (n = 330,000). T. brucei PFK, ADP-Glo luminescence. AID 485367. Potency, µM (titrated, usually from 57.5 µM), usual class: inhibitors. O15648; also: nearly all actives have a fitted effect of over 60% in size
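PFK 1.25 nM, F6P 0.5 mM, ATP 0.1 mM, 0.1 M TEA pH 8.0, 5 mM MgCl2, 0.01% Tween20, 0.1% BSA; 45 min RT. ADP-Glo readout. qHTS titration up to 57 uM; curves fitted, compounds curve-classed.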
Rango-impB inh – inhibitors of Rango-importin beta complex formation | Rango CFP/YFP FRET sensor + importin beta, 45 min | AID 540263 | Potency, µM (series often up to 92.2 µM) | actives 0.031% (n = 340,000) | Q14974; calls by dose curve; also: nearly all actives have a fitted effect of over 15% in size
Target sequence (Q14974 whole entry, looked up): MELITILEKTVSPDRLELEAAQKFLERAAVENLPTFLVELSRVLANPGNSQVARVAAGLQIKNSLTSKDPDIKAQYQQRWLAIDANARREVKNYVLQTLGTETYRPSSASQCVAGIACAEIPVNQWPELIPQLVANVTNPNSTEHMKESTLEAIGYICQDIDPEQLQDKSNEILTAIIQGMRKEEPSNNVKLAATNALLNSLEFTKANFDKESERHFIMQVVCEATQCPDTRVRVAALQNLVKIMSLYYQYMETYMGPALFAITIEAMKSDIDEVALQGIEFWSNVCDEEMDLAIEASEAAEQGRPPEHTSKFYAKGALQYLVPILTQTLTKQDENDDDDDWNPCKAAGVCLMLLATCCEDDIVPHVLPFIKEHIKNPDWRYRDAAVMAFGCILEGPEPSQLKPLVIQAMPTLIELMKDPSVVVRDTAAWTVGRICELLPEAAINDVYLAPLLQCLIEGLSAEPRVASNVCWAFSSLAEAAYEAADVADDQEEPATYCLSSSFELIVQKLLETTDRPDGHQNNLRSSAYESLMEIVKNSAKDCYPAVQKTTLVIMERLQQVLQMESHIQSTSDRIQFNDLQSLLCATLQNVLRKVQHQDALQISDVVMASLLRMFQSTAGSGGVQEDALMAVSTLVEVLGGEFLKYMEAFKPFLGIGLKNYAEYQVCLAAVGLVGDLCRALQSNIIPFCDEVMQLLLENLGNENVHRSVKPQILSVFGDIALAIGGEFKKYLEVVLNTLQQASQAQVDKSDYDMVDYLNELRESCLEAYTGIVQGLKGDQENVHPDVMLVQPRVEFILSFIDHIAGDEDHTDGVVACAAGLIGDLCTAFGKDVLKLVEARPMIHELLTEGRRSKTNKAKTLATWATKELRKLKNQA
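FRET biosensor (snurportin 1 IBB flanked by EYFP and cerulean), 50 nM, with compound 5 min, then 0.125 microM importin beta in PBS, 1 mM DTT, 0.02% Tween-20, 0.1% BSA. CFP/YFP ratio read after 45 min at room temperature; pre-read flags interference.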
PKM2 act – increases activity of human pyruvate kinase M2 | P14618 | purified PKM2, Kinase-Glo ATP luminescence, activation; response scale: 0% is enzyme alone, no compound | Potency, µM (highest dose often 57.5 µM), usual class: activators | actives 0.34% (n = 260,000) | AID 1631; also: nearly all actives have a fitted effect of over 55% in size
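Purified hPK-M2 (>95% pure) converted ADP (0.1 mM final) to ATP with 0.5 mM PEP in 50 mM imidazole pH7.2, KCl, MgCl2, Tween 20, BSA; 1 h at room temperature. ATP detected by Kinase-Glo luminescence.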
PGK inhibitor – blocks T. brucei phosphoglycerate kinase; P07378; actives 0.043% (n = 380,000); AID 602233; PGK/GAPDH coupled, Kinase-Glo luminescence, 60 min; Potency, µM (highest dose often 57.5 µM), most hits filed as inhibitors; also: nearly all actives have a fitted effect of over 60% in size
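Recombinant glycosomal PGK reaction used 1,3-bisphosphoglycerate generated in-well by GAPDH (100nM final) in 100mM TEA pH 7.6, 5mM MgCl2, 0.01% Tween-20. After 60 minutes at room temperature, ATP was read by Kinase-Glo Plus luminescence end-point.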
TbPFK ATP – inhibits T. brucei PFK measured by ATP depletion; shares compounds with Tb PFK inh-1; Tb PFK enzyme, ATP depletion, Kinase-Glo Plus luminescence; Potency, µM (series often up to 57.5 µM); actives 47% (n = 1,100); AID 504636; calls by dose curve; also: nearly all actives have a fitted effect of over 60% in size
Tb PFK inh-2 – validation of T. brucei phosphofructokinase inhibitors | shares compounds with Tb PFK inh-1 | purified T. brucei PFK, ADP-Glo luminescence, 45 min | Potency, µM (doses to about 57.5 µM), hits mostly inhibitors | AID 504637 | actives 41% (n = 1,100); also: nearly all actives have a fitted effect of over 60% in size
ELG1 FLuc counter – luciferase inhibition in cell-free luciferin readout for ELG1 hits. cell-free firefly luciferase luminescence counter-screen, ViewLux. actives 3% (n = 350). shares compounds with ELG1 DNA repair. Potency, µM (highest dose often 46.1 µM), hits mostly inhibitors. AID 624247
ELG1-Luc inh – human ELG1 repair inhibition, luciferase-tagged ELG1 confirmation. shares compounds with ELG1 DNA repair. HEK293T ELG1-luciferase levels, luminescence; cells co-treated with 5-fluorouridine. Potency, µM (top dose mostly 46.1 µM), most hits filed as inhibitors. actives 68% (n = 670); also: nearly all actives have a fitted effect of over 55% in size
ELG1 MMS Luc – confirmation of human ELG1 repair inhibitors, MMS stimulated. shares compounds with ELG1 DNA repair. HEK293T luciferase-tagged ELG1 level, MMS stimulated. actives 53% (n = 670). AID 624249. Potency, µM (highest dose often 46.1 µM), most hits filed as inhibitors; also: nearly all actives have a fitted effect of over 60% in size
ELG1 5-FU – confirmation of ELG1 repair inhibitors: viability with 5FU; shares compounds with ELG1 DNA repair; cell viability with 5-FU, ELG1-dependent repair; Potency, µM (series often up to 46.1 µM), hits mostly cytotoxic; 670 tested, under 10 active; AID 624250;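 also: ELG1-luc HEK293T cells cotreated with 5-fluorouridine at 10 µM final; viability measured 16 h after compound addition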
ELG1 MMS viab – confirmation of ELG1 repair inhibitors: viability with MMS | Potency, µM (titrated, usually from 46.1 µM), actives largely listed as cytotoxic | shares compounds with ELG1 DNA repair | actives 33% (n = 670) | Cell viability with MMS, ELG1-dependent DNA repair;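 also: ELG1-luc HEK293T cells co-treated with 10 µM MMS; viability read 16 h after compound addition; nearly all actives have a fitted effect of over 60% in size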
ELG1 unstim viab – unstimulated viability counter-screen for ELG1 repair hits; shares compounds with ELG1 DNA repair; cell viability counter-screen, unstimulated, luminescence; Potency, µM (top dose mostly 45.9 µM), hits mostly cytotoxic; actives 8% (n = 900); AID 624252;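 also: compound exposure lasted 16 hours before reading; nearly all actives have a fitted effect of over 55% in size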
FLuc biochem – inhibits purified firefly luciferase, counter-screen for ELG1 hits; shares compounds with ELG1 DNA repair; purified firefly luciferase, luminescence counter-screen; Potency, µM (doses to about 57.5 µM), usual class: inhibitors; actives 10% (n = 350); AID 624253
A number is an active result. Sampled rows, rich in hits. Any-hit rate of the full collection: about 2.4%. Unless noted, calls follow the shape of the dose curve; as a rule, active = well fitted curve in the direction sought with a large enough effect; inconclusive = small, poorly fitted or top-dose-only effect, or another doubt; inactive = no such curve, though single readings can be large; an effect the other way counts as inactive or inconclusive.

O=C(COc1ccccc1Cl)N1CCN(CCc2ccncc2)CC1 was read as PGK inhibitor inactive.
C=C(C)[C@@]12OC3(c4ccccc4)O[C@@H]1[C@@H]1[C@@H]4O[C@]4(CO)[C@@H](O)[C@]4(O)C(=O)C(C)=C[C@H]4[C@@]1(O3)[C@H](C)[C@H]2OC(=O)/C=C/C=C/c1ccccc1 was read as ELG1 FLuc counter inactive, ELG1 unstim viab inconclusive and FLuc biochem inactive.
`O=c1[nH]c2ccccc2c(=O)n1-c1cccc(Cl)c1` gave ELG1 DNA repair inactive, Rango release inh inactive, Tb PFK inh-1 inactive, Rango-impB inh inactive, PKM2 act inactive and PGK inhibitor inactive.
For COC1C(O)C(C)O[C@H](OC2CC[C@@]3(C=O)C4CC[C@]5(C)C(C6=CC(=O)OC6)CC[C@@]5(O)C4CC[C@@H]3C2)C1O (stereo partly drawn) the results were ELG1 FLuc counter inconclusive, ELG1-Luc inh 0.177µM, ELG1 MMS Luc 0.0706µM, ELG1 5-FU 0.25µM, ELG1 MMS viab 0.158µM, ELG1 unstim viab 0.0445µM and FLuc biochem inconclusive.
`CCN1C[C@]2(C)CC[C@H](OC)[C@]34C2[C@H](OC(C)=O)[C@@]2(OCO[C@@]25C[C@H](OC)[C@H]2C[C@]3(O)C5[C@H]2OC)[C@@H]14` gave ELG1 DNA repair inactive, Rango release inh inactive, Tb PFK inh-1 inactive, Rango-impB inh inactive and PGK inhibitor inactive.
COc1ccc(/C=C/c2nc3ccccc3c(=O)n2-c2ccc(C)cc2)cc1O was read as PGK inhibitor inactive.
For C[C@H]1O[C@@H](OC2CC[C@]3(C=O)[C@H]4CC[C@]5(C)[C@@H](C6=CC(=O)OC6)CC[C@]5(O)[C@@H]4CC[C@]3(O)C2)CC2OC(C)(C)OC21 (stereo partly drawn) the results were ELG1 DNA repair inconclusive, Rango release inh inactive, Tb PFK inh-1 inactive, Rango-impB inh inactive and PGK inhibitor inactive.
For O=C(c1ccc(N2CCCCCC2)c([N+](=O)[O-])c1)N1CCC2(CC1)OCCO2 the results were ELG1 DNA repair inconclusive, Rango release inh inactive, Tb PFK inh-1 inactive, Rango-impB inh inactive, PKM2 act inactive and PGK inhibitor inactive.
For Cc1ccc(-c2cc(C(=O)N/N=C/C(Br)=C/c3ccccc3)n[nH]2)o1 the results were ELG1 DNA repair inactive, Rango release inh inactive, Tb PFK inh-1 inconclusive, Rango-impB inh inactive, PKM2 act inactive, PGK inhibitor inactive, TbPFK ATP inactive and Tb PFK inh-2 inconclusive.
For CCOC(=O)c1ccc(NC(=O)c2nc[nH]c2C(=O)NCCNC(=O)c2[nH]cnc2C(=O)Nc2ccc(C(=O)OCC)cc2)cc1 the results were ELG1 DNA repair 0.517µM, Rango release inh inactive, Tb PFK inh-1 inactive, Rango-impB inh inactive, PGK inhibitor inactive, ELG1 FLuc counter inconclusive, ELG1-Luc inh 0.792µM, ELG1 MMS Luc 1.41µM, ELG1 5-FU inconclusive, ELG1 MMS viab inconclusive, ELG1 unstim viab inactive and FLuc biochem inconclusive.
`C[C@]12CCC3C(CCC4=CC(O)CC[C@@]43/C=N/O)C1(O)CCC2C1=CC(=O)OC1` (stereo partly drawn) gave ELG1 DNA repair 1.46µM, Rango release inh inactive, Tb PFK inh-1 inactive, Rango-impB inh inactive, PGK inhibitor inactive, ELG1-Luc inh 0.996µM, ELG1 MMS Luc 0.445µM, ELG1 5-FU inconclusive, ELG1 MMS viab 1.25µM and ELG1 unstim viab 0.499µM.
For CCOc1ccc(-c2c(C)n(-c3ccc(OCC)cc3)c3[n+]2CCCCC3)cc1 the results were ELG1 DNA repair 0.291µM, Rango release inh inactive, Tb PFK inh-1 inactive, Rango-impB inh inactive, PKM2 act inactive, PGK inhibitor inactive, ELG1 FLuc counter inconclusive, ELG1-Luc inh inconclusive, ELG1 MMS Luc 0.5µM, ELG1 5-FU inconclusive, ELG1 MMS viab 0.445µM, ELG1 unstim viab 5µM and FLuc biochem inactive.
For Cc1ccc(C(=O)Nc2nnc(CC(=O)N/N=C/c3ccc(O)c(O)c3)s2)cc1 the results were ELG1 DNA repair inconclusive, Rango release inh inactive, Tb PFK inh-1 inconclusive, Rango-impB inh inactive, PGK inhibitor inconclusive, TbPFK ATP inactive and Tb PFK inh-2 inactive.
COC1C(O)C(C)O[C@@H](OC2CC[C@@]3(C)C4CC[C@]5(C)C(C6=CC(=O)OC6)CC[C@@]5(O)C4CC[C@@H]3C2)C1O (stereo partly drawn) was read as ELG1 FLuc counter inconclusive, ELG1-Luc inh 0.0997µM, ELG1 MMS Luc 0.0629µM, ELG1 5-FU inconclusive, ELG1 MMS viab 0.141µM, ELG1 unstim viab 0.05µM and FLuc biochem inactive.
For Cc1ccc(C(=O)Nc2cccc3[nH]c(C(F)(F)F)nc23)cc1 the results were ELG1 DNA repair inconclusive, Rango release inh inactive, Tb PFK inh-1 inconclusive, Rango-impB inh inactive, PGK inhibitor inactive, TbPFK ATP inconclusive, Tb PFK inh-2 inconclusive, ELG1-Luc inh 15.8µM, ELG1 MMS Luc 7.91µM, ELG1 5-FU inactive, ELG1 MMS viab 8.88µM and ELG1 unstim viab inconclusive.
